This is one part of a sample in which hits are shown more often than they occur.
Dicer inh: inhibitors of Dicer pre-microRNA processing, primary screen, biochemical, cat-ELCCA, chemiluminescence; cat-ELCCA pre-miR-21 Dicer processing; hits give high values; z-score at 25 µM; 47,000 tested, 6% active; AID 1347074, 2019; in the data active = z-score above about 3, passing the limit was not always enough;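 note: plate controls were vehicle for no effect and no enzyme for full effect; higher signal means more uncleaved substrate so more Dicer inhibition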
* hit, by the source's call.

SMILES | Dicer inh
C/C(=N\N=C1\NC(=O)C(CC(=O)O)S1)c1ccc(F)cc1 (stereo not given) | -0.96
CCOC(=O)c1c(NC(=O)Nc2ccc(Cl)cc2)sc2c1CCC(C)C2 (stereo not given) | -0.15
O=C1NC(c2ccc(Cl)c(Cl)c2)Nc2ccccc21 (stereo not given) | -1.2
CCOC(=O)c1cnc(NCc2ccccc2)s1 | -1.7
CN(C)c1ccnc2sc3c(N(CCO)CCO)ncnc3c12 | 3.3*
O=C(O)C1CC(=O)N(c2ccccc2O)C1 (stereo not given) | -1.7
Cc1ccc(Nc2nc(C(F)(F)F)cs2)cc1 | 0.07
Cn1c(=O)[nH]c(=O)c2c1nc(NCCO)n2CC(O)COc1ccccc1 (stereo not given) | 0.01
Cn1c(=O)c2c(nc(SCc3cc4c(cc3Cl)OCO4)n2C)n(C)c1=O | 0.59
CN(Cc1ccccc1)S(=O)(=O)Cc1ccccc1 | 0.64
N#CC1C(=O)NC(N2CCN(Cc3ccccc3)CC2)=NC12CCCCC2 (stereo not given) | -0.4
Cc1ccc(N)c(C(=O)Nc2ccc(Cl)cc2)c1 | 5.1*
O=C(O)c1ccccc1N1C(=O)C2CC=C(Cl)CC2C1=O (stereo not given) | -0.66
O=C(c1ccccc1)c1cc(Cl)ccc1NC(=S)Nc1ccc(F)cc1 | -0.55
COc1ccc(NC(=O)Nc2cccc(Cl)c2Cl)c(OC)n1 | -0.73
Cc1ccc2oc(C(F)(F)F)cc(=O)c2c1 | 3.5*
N/C(CSc1ccc(Cl)cc1)=N\S(=O)(=O)c1ccc(F)cc1F | -0.53
O=C(O)CCC(=O)NCc1ccco1 | 0.43
O=c1oc(-c2cccs2)nc2ccccc12 | -0.19
CCOc1cc(C2c3c(oc4ccccc4c3=O)C(=O)N2c2ccc(C)cn2)ccc1O (stereo not given) | 4.7*
Cc1cc(=O)oc2cc(NS(=O)(=O)c3ccc(F)cc3)ccc12 | 0.84
CCCc1cnc(N2CCN(S(=O)(=O)c3sc4ccc(Cl)cc4c3C)CC2)nc1 | -1.1
O=C(Nc1nc(-c2ccccc2)cs1)c1ccc(Cl)cc1 | 2.2
CCOc1cccc(=O)c2c(C)[nH]c(C)c12 | 1.8
OCCCNc1ncnc2c1sc1nc(-c3ccccc3)c3c(c12)CCCC3 | -0.45
SMILES | Dicer inh
CCOC(=O)C1CCN(C(=S)NC2CC3C=CC2C3)CC1 (stereo not given) | 0.1
Cc1c(C)c(C)c(S(=O)(=O)Nc2ccccc2N)c(C)c1C | 13*
CC(C)CNC1CC(=O)N(c2ccc(C(C)C)cc2)C1=O (stereo not given) | -0.87
CCOC(=O)c1c(NC(=O)C2CC(Cl)=CCC2C(=O)O)sc(C)c1C (stereo not given) | 0.06
O=C(Nc1ncn[nH]1)c1cc2ccccc2o1 | 4.9*
CC(C)(C)c1ccc(C2Nc3cccc4cccc(c34)N2)cc1 | 5*
O=C(O)CCC(NC(=O)c1cncc(Br)c1)C(=O)O (stereo not given) | -0.86
Cc1ccc2c(c1)NC(c1ccccc1)C1=C(CC(C)(C)CC1=O)N2 (stereo not given) | -1.4
Clc1ccc(OCc2nc(-c3ccc(Cl)cc3)no2)cc1 | 0.94
CN(C)/C=C(/Sc1nnc(C(F)(F)F)n1C)C(=O)c1ccc(Cl)cc1 | -0.74
OCCSc1nc2ccccc2n1Cc1ccccc1 | -0.6
Cc1nc(COc2ccc(C(C)(C)C)cc2)sc1C(=O)NNC(=O)c1ccc(Cl)cc1Cl | 1.2
COc1ccc(NC(=O)Nc2c(SC)nsc2SC)cc1 | 4*
O=c1[nH]c2ccccc2c(O)c1C=Nc1ccccc1 | 1.7
CCOC(=O)Nc1c(C(=O)OCC)[nH]c2ccc(F)cc12 | 2.8
CCn1ccc(C(=O)Nc2nccs2)n1 | 0.32
Cc1nnc(N2C(=O)C(O)=C(C(=O)c3cccs3)C2c2ccc(C(C)(C)C)cc2)s1 (stereo not given) | 1.1
O=C1c2cccc3c(N4CCOCC4)ccc(c23)C(=O)N1c1ccc(O)cc1 | 0.92
O=C(NNC(=O)c1cc2ncc(C(F)(F)F)cc2s1)c1ccno1 | -0.3
NC(=O)c1nn2c(c1Cl)NC(c1ccc(Cl)cc1)CC2C(F)(F)F (stereo not given) | 3.5*
CC(C)NC(=O)c1nn2c(c1Cl)NC(c1ccc(Br)cc1)CC2C(F)(F)F (stereo not given) | -0.28
Cc1c(C)c(C)c(CSC2=NCCC2)c(C)c1C | -0.75
O=c1sc2ccccc2c(Nc2ccccc2)c1[N+](=O)[O-] | 3.6*
O=C(c1cccc(C(F)(F)F)c1)c1nccc2ccccc12 | -0.97
C=CCn1nnc2sc3c(c2c1=O)CCCC3 | 1.1
SMILES | Dicer inh
Oc1ccc(F)cc1-c1ccnc2cc(-c3ccc(Cl)cc3)nn12 | 4*
NC(=S)N/N=C\Cc1nnnn1-c1ccccc1 | -0.56
O=[N+]([O-])c1cccc(C2=NNC(O)(C(F)(F)F)C2)c1 (stereo not given) | -0.2
S=C(N/N=C\c1cccc2ccccc12)Nc1cccc(Cl)c1Cl | 3.8*
COC(=O)c1ccc(C2c3c(oc4ccccc4c3=O)C(=O)N2c2ccc(C)cn2)cc1 (stereo not given) | 0.93
COc1ccc(C(=O)CSc2nnc(-c3ccccc3Br)n2C)cc1 | 0.5
Oc1ccc2ncccc2c1C(Nc1ccccn1)c1cccs1 (stereo not given) | 0.84
COc1ccc(C2CC(=O)C3=C(C2)Nc2ccccc2NC3c2cc(OC)ccc2OC)cc1 (stereo not given) | -0.4
FC(F)(F)c1cc(NC(=S)N2CCCCC2CCN2CCOCC2)cc(C(F)(F)F)c1 (stereo not given) | -1.7
O=C(OCc1ccc(Cl)cc1)c1cnc(NNC(=O)C(F)(F)F)nc1C(F)(F)F | 3.4*
COC(=O)c1sccc1Oc1ccc(C(F)(F)F)cc1NC(=O)c1cnn(-c2ccccc2)c1C(F)(F)F | -1.1
CC1CCCCN1CCCNC(=S)Nc1cc(C(F)(F)F)cc(C(F)(F)F)c1 (stereo not given) | -0.19
CCOC(=O)CN1C(=O)CC(c2cc(OC)c(OC)c(OC)c2)CC1=O | 2.1
CSc1ccccc1NC(=O)c1nn2c(c1Cl)NC(c1ccco1)CC2C(F)(F)F (stereo not given) | 4.4*
O=C(Nc1cccc(Cl)c1)NC1Cc2ccccc2C1 | -2.5
Clc1ccc(Nc2cc(-c3ccccc3)nc3ncnn23)cc1 | -0.01
Oc1cccc(C=NCCNc2nccc(C(F)(F)F)n2)c1 | -0.42
O=C(O)C1CCCCC1C(=O)N1CCN(c2ccc(F)cc2)CC1 (stereo not given) | -0.82
CC12CN3CC(C)(CN(C1)C3c1cc(Br)ccc1O)C2 (stereo not given) | 0.72
O=C(NC(=O)c1c(Cl)cccc1Cl)Nc1c(F)cc(F)cc1Br | -0.58
COc1ccc(Nc2nc3ccccc3c(=O)s2)cc1 | 1.9
Cc1c2c(=O)n(-c3nc4ccccc4s3)nc-2cc(O)n1CCc1cnc[nH]1 | 3.6*
COc1ccc2nc3c(cc2c1)c(=O)n(C)c1c3c(=O)n(-c2ccccc2)c(=O)n1-c1ccccc1 | -0.73
COc1ccc(O)c(C2=Nc3ccccc3N=C(C(F)(F)F)C2)c1 | 3.2*
Cc1nnc(SCC(=O)c2c[nH]c3ccccc23)n1C1CCCCC1 | 1.1
CCCN1C(=O)C(O)(CC(=O)c2ccc(-n3cccc3)cc2)c2cc(Br)ccc21 (stereo not given) | 2.6
CN(C)c1ccc(-c2nc3n(n2)C(c2ccc(Cl)cc2)C2=C(CC(C)(C)CC2=O)N3)cc1 (stereo not given) | 3.6*

Screening results from PubChem.
